High-throughput results deposited in PubChem BioAssay by University of Kansas High Throughput Screening Laboratory.
This is a sample that favours compounds with a hit; in the whole collection about 3.5% have one here.
Pf apPOL block = Pf-apPOL DNA polymerase inhibition; hit rate 0.25% among 210,000; Recombinant Pf-apPOL, molecular beacon fluorescence, 1.5 h; AID 1794808; inhibition, % at 10 µM
mHTT-CaM PPI inh = disrupts binding of mutant huntingtin to calmodulin; P42858; AlphaScreen His-mHTT/GST-CaM binding, luminescence; inhibition, % at 15 µM; hit rate 3.6% among 190,000;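 also: 0% = both proteins with DMSO and 100% = one protein alone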
An asterisk follows results filed as active; x = no result shown. Rule as the data show it: active = inhibition above about 50%; inactive = the rest.

SMILES | Pf apPOL block | mHTT-CaM PPI inh
NS(=O)(=O)c1ccc(NC(NC(=O)c2cccc([N+](=O)[O-])c2)C(Cl)(Cl)Cl)cc1 (stereo unspecified) | -4 | 29
CCn1c(=O)[nH]c2ccc(Br)cc2c1=O | 7 | 5
Cc1cccc2c(C(=O)NC(C)C)cc(N(C)C)nc12 | 22 | 4
Cc1ccc(C)c(CNC(=O)c2cn3c(n2)CN(CC(C)C)CC3)c1 | 0 | 20
N#Cc1nc(COc2ccc(Br)cc2)oc1N1CCC(C(N)=O)CC1 | -1 | 23
Cc1cc(C(F)(F)F)n2ncc(-c3cccc(Br)c3)c2n1 | -10 | 2
O=C1NC(=O)c2cc(N3Cc4ccccc4C3)ccc21 | -2 | 79*
COc1ccc(C(=O)N2CCN(C(=O)C(c3ccccc3)c3ccccc3)CC2)cc1 | -7 | 14
Cc1nc(C)c(Cc2ccc(Cl)cc2)c(N2CCN(C(=O)C3CCOC3)CC2)n1 (stereo unspecified) | -2 | 64*
O=C1N=C(N2CCOCC2)S/C1=C\c1cccs1 | 6 | -5
NC(=S)c1ccc(Oc2ccc(C(F)(F)F)cn2)cc1 | -9 | x
COc1ccc(C(CC(=O)N2CCCC(C)C2)c2c(O)cc(OC)cc2OC)cc1 (stereo unspecified) | -7 | 15
Cc1nn(C)cc1C(C)NC(=O)C1CCN(c2cnn(Cc3ccccc3)c(=O)c2)CC1 (stereo unspecified) | -6 | 4
COCOCCn1cc(CN2CCS(=O)(=O)N(Cc3ccc(-c4cccc(CO)c4)cc3)C(C(C)C)C2=O)nn1 (stereo unspecified) | -11 | 23
COc1ccc(CNC(=O)CC2CCCCC2)cc1 | -4 | -5
COc1ccc(C2CC(=O)Oc3c(C(CCN4CCN(c5ccccc5)CC4)c4ccc(N(C)C)cc4)c(OC)cc(OC)c32)cc1 (stereo unspecified) | -7 | 73*
CCN1c2cc(C)ccc2-n2cccc2C12CCN(C(=O)Nc1ccc(C)cc1)CC2 | -6 | 44
CCS(=O)(=O)N1CCN(C(=O)c2cccnc2)CC1 | -9 | 0
COc1ccc(C=C2Oc3c(CN4CCN(C)CC4)c(O)cc(C)c3C2=O)c(OC)c1OC | -5 | -3
CN1C(=O)c2cccnc2Sc2cc(C(=O)NCc3cccc(Cl)c3)ccc21 | -15 | 52*
Nc1nc(-c2ccccc2)cc(=S)s1 | x | 51*
CCN(c1ccc(OC)cc1)S(=O)(=O)c1ccc2[nH]c3c(c2c1)CCCCC3 | -3 | 70*
CCn1ccnc1N1CCN(C(=O)CC23CC4CC(CC(C4)C2)C3)CC1 | -1 | 8
Cc1cc(C)c(C)c(OCC(=O)Nc2ccccc2C(N)=O)c1 | -1 | -5
COc1ccc(C)cc1NC(=O)CC(C)(C)C | -1 | 0
SMILES | Pf apPOL block | mHTT-CaM PPI inh
Cc1ccccc1Cn1cc(SCC(=O)NCc2ccco2)c2ccccc21 | -1 | 86*
COc1ccc(/C=C/C(=O)Nc2nc3n(n2)C(c2ccccc2)C=C(c2ccccc2)N3)cc1 (stereo unspecified) | -3 | 72*
Cc1nn(C)cc1CN(C)C(=O)c1cc2c(s1)CN(C1CC1)C2 | -1 | 16
O=C(Nc1ccc(F)cc1)c1ccccc1NC(=S)Nc1ccc(Cl)c(Cl)c1 | 5 | x
CCCNC(=O)C1CCN(c2nc3ccc(-c4cccs4)nc3s2)CC1 | 0 | 9
Cc1ccc(-n2c(-c3ccc(Cl)cc3)cn3c4c(=O)n(C)c(=O)n(C)c4nc23)cc1 | 0 | -1
O=C(NCCOc1ccc2nnc(-c3ccc(F)cc3)n2n1)c1cc(-c2ccco2)[nH]n1 | 64* | -6
CN(C)c1ccc(NC2=C(n3nnc4ccccc43)C(=O)c3ccccc3C2=O)cc1 | -9 | 51*
CS(=O)(=O)c1cccc(C(=O)Nc2nnc(-c3ccno3)o2)c1 | 45 | 95*
COc1ccccc1C(=O)Nc1ccc2nc(N3CCN(C)CC3)cc(C)c2c1 | -7 | 0
N#Cc1cn(-c2ccc(Cl)cc2)nc1C(=O)c1cccs1 | -20 | x
CC(Nc1c2ccccc2nc2ccccc12)C(=O)NC(CC(N)=O)C(=O)O (stereo unspecified) | 2 | 1
O=C(c1ccccn1)N1CCC(n2nc(-c3ccsc3)ccc2=O)CC1 | -6 | 32
Cn1cnc([N+](=O)[O-])c1Sc1ncnc2nc[nH]c12 | 6 | x
Oc1ccccc1C(Nc1ccccn1)c1ccc2cccnc2c1O (stereo unspecified) | -10 | 100*
O=C1OC(c2ccc(F)cc2)=N/C1=C\c1ccco1 | 2 | 10
CC1(C(=O)NCc2cccnc2)CCC(=O)N1CCc1ccc(Cl)cc1 (stereo unspecified) | -4 | 3
Cn1cccc1-c1cc2n(n1)CCCN2C(=O)CCC(=O)N1CCc2ccccc2C1 | -1 | 54*
COc1ccc(C)cc1NC(=O)c1cc(S(=O)(=O)N2CCC3(CC2)OCCO3)ccc1F | 34 | 13
O=C1C=C(Nc2ccccc2F)CC(c2ccccc2)C1 (stereo unspecified) | 2 | 4
CC(=O)c1cccc(NC(=O)c2cccc(Br)c2)c1 | -4 | -21
O=C1C(Nc2ccc(Cl)cc2)=C(n2nnc3ccccc32)C(=O)c2ccccc21 | -3 | 18
O=C(CN1C(=O)CCC1=O)N(CCc1cccs1)Cc1cccnc1 | -2 | -7
COCCNC(=O)c1c[nH]c2ccc(S(=O)(=O)N(C)c3ccc(Cl)cc3)cc2c1=O | -10 | 50*
CC(C)N(C(=O)c1ccccc1F)C(C)C | -6 | 82*
SMILES | Pf apPOL block | mHTT-CaM PPI inh
Cc1ccc(NC(=O)c2cc(S(=O)(=O)NCC3CCCO3)ccc2F)cc1F (stereo unspecified) | -3 | 6
CC1CC(Nc2ccccc2)c2ccccc2N1 (stereo unspecified) | -2 | 19
N#Cc1c(-c2ccccc2)cc(-c2ccco2)c(C#N)c1N | 9 | 55*
CCN(CC(=O)N1CCn2cccc2C1c1ccccc1Cl)S(C)(=O)=O (stereo unspecified) | -1 | 28
CCn1cc2c3c(cccc31)CN(C(=O)CC(C)C)CC2 | -4 | 40
CCN1CCC2(CC1)N=C(c1ccc3c(c1)OCO3)CC(c1cc(Cl)ccc1O)N2 (stereo unspecified) | 0 | 17
CCN1C(=O)C2(SCCN2C(=O)c2cccc(F)c2)c2cc(F)ccc21 (stereo unspecified) | 8 | 56*
O=C(NCCNc1nccc(C(F)(F)F)n1)Nc1cccc(Cl)c1Cl | -3 | x
Brc1ccc(-c2cc3ccccn3c2)cc1 | 0 | 38
O=C(Nc1cccc2ccc(-n3ccnc3)nc12)c1ccsc1 | -6 | 51*
O=C(O)c1cc(C(=O)O)c(C(=O)O)nc1C(=O)O | -150 | 0
CC(C)c1ccc(C(=O)Nc2nnc3ccccn23)cc1 | -3 | 65*
Cn1nc(C(=O)NCc2ccc(Cl)cc2)c2c1CCN(C(=O)C1CCCCC1)C2 | -1 | 93*
O=C1CCC(=O)N1CC(O)COc1ccc(OCC(O)CN2C(=O)CCC2=O)cc1 (stereo unspecified) | -3 | -4
Oc1c(Cl)cc(Cl)cc1C=Nc1c(-c2ccco2)nc2ccccn12 | -2 | 64*
O=C(c1nnc2ccc(-c3ccccc3)nn12)N1CCCCC1 | -3 | 2
OC(CN1CCOCC1)Cn1c2ccc(Br)cc2c2cc(Br)ccc21 (stereo unspecified) | -14 | 91*
